# Screens deposited in PubChem BioAssay by National Center for Advancing Translational Sciences (NCATS).
# MCF10A rereplic – inducers of DNA re-replication in MCF 10A breast cells | MCF 10A DNA re-replication, Hoechst nuclear intensity, 48 h | Potency, µM (top dose mostly 46.1 µM), inactives show at the highest dose activity, positive = re-replication, hits mostly activators | 350,000 tested, 2.9% active; also: potency is read from the fitted curve at half-maximal effect; % of control where 0% means no effect; nearly all actives have a fitted effect of over 50% in size
# KB-V1 cytotox – kills drug-selected multidrug resistant KB-V1 cells; KB-V1 MDR cells viability, CellTiter-Glo, 72 h; Potency, µM (top dose mostly 46.1 µM), usual class: cytotoxic; 400,000 tested, 3.4% active; also: potency is read from the fitted curve at half-maximal effect; % is scaled to controls: 0 for no effect and ±100 for the full control effect; nearly all actives have a fitted effect of over 60% in size
#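 Compound-treated KB-V1 multidrug-resistant cells, 72 h, 37 degrees C; viability by CellTiter-Glo. Fitted qHTS curves give the values.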
# S-ASM inh – inhibitors of human secretory acid sphingomyelinase. P17405. Potency, µM (series often up to 57.5 µM), for the others: top-dose activity change, negative = inhibition, hits mostly inhibitors. 340,000 tested, 0.006% active. placental ASM, HMU-PC fluorogenic substrate, 60 min; also: potency is read from the fitted curve at half-maximal effect
# Target sequence (P17405 47-631 limits assumed): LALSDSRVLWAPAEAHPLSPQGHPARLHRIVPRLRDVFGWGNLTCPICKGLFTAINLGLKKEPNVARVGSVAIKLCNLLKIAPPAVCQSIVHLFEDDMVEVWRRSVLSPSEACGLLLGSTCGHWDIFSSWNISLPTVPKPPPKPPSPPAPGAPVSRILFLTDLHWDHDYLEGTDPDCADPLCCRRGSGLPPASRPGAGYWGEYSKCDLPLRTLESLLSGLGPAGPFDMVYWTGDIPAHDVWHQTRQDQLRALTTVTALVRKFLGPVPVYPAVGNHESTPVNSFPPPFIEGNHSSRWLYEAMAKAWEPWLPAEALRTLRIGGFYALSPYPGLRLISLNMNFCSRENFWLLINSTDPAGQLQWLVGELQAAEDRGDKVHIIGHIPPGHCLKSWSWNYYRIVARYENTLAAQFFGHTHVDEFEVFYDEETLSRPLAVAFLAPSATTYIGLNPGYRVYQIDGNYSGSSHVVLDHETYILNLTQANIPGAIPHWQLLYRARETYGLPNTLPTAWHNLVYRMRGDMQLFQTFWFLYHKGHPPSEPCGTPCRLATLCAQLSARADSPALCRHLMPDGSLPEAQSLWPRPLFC
#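 Human placenta-derived ASM preincubated with compound 10 min at room temperature, then reacted with 9 uM (final) fluorogenic HMU-PC substrate for 60 min at 37 C. Stop solution raises pH to 10; fluorescence read at Ex 386/Em 447 nm.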
# SW480 rereplic – DNA re-replication induction in SW480 cells; SW480 DNA re-replication, Hoechst DNA content imaging, 48 h; Potency, µM (titrated, usually from 46.1 µM), for inactives: top-dose re-replication activation, most hits filed as activators; 340,000 tested, 1.8% active; also: potency is read from the fitted curve at half-maximal effect; % of control where 0% means no effect; nearly all actives have a fitted effect of over 55% in size
#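 Cells (250 per well) received 23 nL compound or DMSO by pin tool and were kept 48 hr at 37 C, 5% CO2. Nuclei were then stained with Hoechst for 40 min and scanned for DNA content.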
# Giardia killer – Giardia lamblia killing. Giardia lamblia trophozoite viability. activity change, % at 7.66 µM, hits read low. 340,000 tested, 0.15% active. AID 540267; in the data active = activity change below about -80%; inconclusive = between about -30% and that limit;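 also: parasites exposed to compound for two days anaerobically before the ATP read; % is scaled to controls: 0 for no effect and ±100 for the full control effect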
#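 Trophozoite viability was measured as ATP-dependent luminescence, read 15-30 min after reagent addition. Before that, parasites at 100 cells/well were exposed to compounds for 48 h, anaerobically, at 37 deg C.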
# KB-3-1 tox – kills parental KB-3-1 adenocarcinoma cells; KB-3-1 viability, CellTiter-Glo ATP luminescence, 72 h; 400,000 tested, 1.4% active; Potency, µM (series often up to 46.1 µM), actives largely listed as cytotoxic; also: potency is read from the fitted curve at half-maximal effect; % is scaled to controls: 0 for no effect and ±100 for the full control effect; nearly all actives have a fitted effect of over 60% in size
#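 KB-3-1 parental drug-naive adenocarcinoma cells in DMEM/10% FBS, incubated 72 h at 37 C with pin-transferred compounds across a concentration series. Viability by CellTiter-Glo luminescence; concentration-response curves fitted after normalization.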
# Numbers without * were called inactive; i = inactive; ? = inconclusive; . = no result shown; [ ] = dose if it differs, or a comment. Hits are enriched below; roughly 6.9% of the tested compounds scored in any of these assays. Unless noted, calls follow the shape of the dose curve; as a rule, active = well fitted curve in the direction sought with a large enough effect; inconclusive = small, poorly fitted or top-dose-only effect, or another doubt; inactive = no such curve, though single readings can be large; an effect the other way counts as inactive or inconclusive.
SMILES,MCF10A rereplic,KB-V1 cytotox,S-ASM inh,SW480 rereplic,Giardia killer,KB-3-1 tox
CCn1c(C)cc(C(=O)CSc2nnnn2C2CCCC2)c1C,?,9.2µM*,0.5%,1.3%,11.6,i
CC(=O)OCC(=O)[C@H]1CC[C@H]2[C@@H]3CCC4=CC(=O)CC[C@]4(C)[C@H]3CC[C@]12C,6.8%,14.6µM*,-15.2%,-29.8%,-0.3,?
Cc1cccc(-c2ccc3ncnc(NCc4cccs4)c3c2)c1,8.5%,i,-2.1%,6.4%,-23.7,13µM*
CC(C)c1nc(N2CCN(C(=O)c3ccco3)CC2)c2c3c(sc2n1)CCCC3,-2.1%,i,17.0%,-1.5%,2.1,i
CCCCCCCCCCCCCCCCOP(=O)([O-])OCC[N+](C)(C)C,3.6%,.,.,?,.,.
CC1CCN2c3cc(Cl)ccc3CC3(C(=O)OC(C)(C)OC3=O)C2C1 (centres undefined),.,i,.,.,-0.3,i
Cc1ccc(C(=O)N/N=C/c2c[nH]c3ccccc23)o1,16.3%,i,1.8%,-10.0%,13.5,i
Cc1cc(C)n(-c2nc(NC(C)C)nc(NC(C)C)n2)n1,17.8%,?,-2.6%,2.91µM*,-10.2,i
CC1(C(=O)Nc2ccc3c(c2)OCCO3)CCN1Cc1csc2ccccc12 (centres undefined),.,i,.,.,.,i
CC(=O)Nc1cc(-c2ccccc2)ccc1O,-0.6%,i,4.4%,-0.7%,10.4,i
CCSc1nnc(NC(=O)c2nc(-c3ccccc3)n(-c3ccccc3)n2)s1,10.3µM*,?,-8.4%,-8.8%,-14.6,i
COc1ccc2oc(=O)c(-c3csc(Nc4ccc(O)cc4)n3)cc2c1,4.11µM*,?,-20.7%,?,2.3,?
CCOC(=O)C1=C(C)N(C[C@@H]2CC[C@@H](Cc3ccc4cc(OC)ccc4c3)O2)C(=O)NC1c1ccc(OC)cc1 (some centres undefined),4.11µM*,?,-3.9%,?,1.6,i
c1coc(-c2nn3c(-c4ccco4)nnc3s2)c1,-0.8%,?,3.0%,-8.5%,6.9,i
C[C@]12CC[C@@H]3c4ccc(O)cc4CC[C@H]3[C@@H]1CC[C@@H]2OC(=O)CCC(=O)O,19.0%,?,2.5%,-5.7%,16.8,i
COc1cccc(CNC(=O)CCCN2C(=O)CCn3nc(-c4cccn4C)cc32)c1,.,i,.,.,.,i
COc1ccc(N2CCN(C(=O)CCCOc3cc(=O)n(C)c4ccccc34)CC2)cc1,15.7%,8.2µM*,-4.5%,-0.4%,-17.7,i
CCOCCCn1c(SCC(=O)Nc2ccc(OC)cc2)nc2ccccc2c1=O,-2.3%,i,0.3%,-13.2%,23.6,i
COc1ccc(CN(C2CCCCC2C)S(=O)(=O)c2ccc(S(=O)(=O)N(C)C)cc2)cc1OC (centres undefined),?,6.51µM*,0.5%,28.7%,-12.4,i
Cc1cc2c(cc1C)CSC(c1ccc3ccccc3c1O)SC2,16.4%,i,-8.2%,4.5%,4.1,i
COc1cc2c(cc1OC)C1=C(C#N)CN(C3CCCCC3)CN1CC2,2.9%,20.6µM*,10.0%,1.0%,?,i
Cc1ccc(-c2cc(C(=O)N/N=C/c3ccccc3O)n[nH]2)o1,18.4µM*,?,21.9%,3.26µM*,-6.3,?
CN1C/C(=C\c2ccc(N3CCOCC3)cc2)C(=O)/C(=C/c2ccc(N3CCOCC3)cc2)C1,18.4µM*,20.6µM*,-9.8%,?,-5.2,?
Nc1nc2c(ncn2[C@@H]2O[C@H](CNCC3=Cc4cc(O)ccc4OC3)[C@@H](O)[C@H]2O)c(=O)[nH]1,.,i,.,.,.,i
Cc1cc(C)c(NC(=O)CN2C(=O)C3(SCC(=O)N3c3ccc(F)cc3)c3ccccc32)c(C)c1 (centres undefined),.,14.6µM*,.,.,.,i
SMILES,MCF10A rereplic,KB-V1 cytotox,S-ASM inh,SW480 rereplic,Giardia killer,KB-3-1 tox
Cc1nc([N+](=O)[O-])c(Br)n1CC(=O)c1cccc([N+](=O)[O-])c1,20.6µM*,i,-0.7%,?,-14.6,i
Cc1ccc(-c2noc(CCC(=O)N(C)c3ccccc3C)n2)cc1,2.7%,13µM*,-6.1%,3.9%,-9.5,?
Cn1cnc2c(NCc3ccccc3)nc(Cl)nc21,.,i,.,.,6.5,i
CCCC(=O)N1CCN(c2ccc(NC(=O)c3cc4ccccc4o3)cc2Cl)CC1,6.51µM*,?,-9.0%,1.8%,1.6,?
CCN1CCN(C2=C(NS(=O)(=O)c3ccccc3)C(=O)c3ccccc3C2=O)CC1,?,?,-0.9%,18.4µM*,39.7,?
Cc1ccc(NC(=O)Cn2c(=O)n(CCCS(=O)(=O)C3CCCCC3)c(=O)c3ccccc32)cc1F,.,i,.,.,.,i
COC(=O)c1cn(NC(=O)/C=C/c2cc(OC)ccc2OC)c(=O)c2ccccc12,-30.8%,8.2µM*,250.0%,3.3%,1.4,i
COc1cccc(Nc2nc(N)nc(CCl)n2)c1,18.4µM*,i,2.8%,14.6µM*,-10.9,i
Cc1cccc2[nH]c3c(N4CCC5(CC4)OCCO5)ncnc3c12,?,?,-10.8%,?,4.6,i
O=C(Nc1ccc([N+](=O)[O-])cc1)Nc1ccc(OC(F)F)c(Cl)c1,?,4.61µM*,-17.0%,18.4µM*,2.2,5.8µM*
CCCOc1nc2c(c(=O)n(C)c(=O)n2C)n1C,-4.8%,i,0.7%,-2.6%,11.8,i
Cc1ccc(Sc2nc(C)c([N+](=O)[O-])c(C)c2C#N)cc1,?,i,-4.2%,-37.4%,0.3,i
Cc1ccc(-c2cc(C(=O)N/N=C/c3c[nH]c4ccccc34)n[nH]2)o1,6.3%,i,-10.2%,3.66µM*,2.9,i
Fc1ccc(N2CCN(c3ncnc4c3nc3n4CCCC3)CC2)cc1,.,i,.,.,.,?
Cc1cc(C)n(CCC(=O)N/N=C/c2c(O)ccc3ccccc23)n1,?,i,51.1%,?,22.0,i
O=C(Nc1cccc(C(=O)N2CCCc3ccccc32)c1)c1ccccc1,14.6µM*,20.6µM*,-3.4%,?,8.3,?
CCC(C)n1c(=N)c(C(=O)NC2CCCC2)cc2c(=O)n3ccccc3nc21 (centres undefined),.,i,.,.,.,i
COc1ccc2c(c1)c(=O)c(C(=O)c1ccc(Cl)cc1)cn2CC(=O)Nc1ccc2c(c1)OCCO2,.,i,.,.,.,i
Cc1ccc(CN(C)C(=O)c2c(C)nn(-c3ccccc3)c2C)cc1,?,i,4.3%,-9.5%,4.9,i
Cc1ccc(NC(=O)CCNC(=O)c2ccc([N+](=O)[O-])cc2)cc1C,2.4%,i,-1.5%,2.2%,-11.2,i
COc1ccc(N/C=C/C(=O)c2sc(-c3ccccc3)nc2C)cc1,?,18.4µM*,-20.4%,?,6.7,?
